High-throughput results: PubChem BioAssay, National Center for Advancing Translational Sciences (NCATS)
Sampled rows, rich in hits. Any-hit rate of the full collection: about 12%.
JMJD2A Tudor = qHTS Assay for Inhibitors of JMJD2A-Tudor Domain | AlphaScreen JMJD2A-Tudor / H3K4me3 peptide binding | 4.4% of 390,000 active | Lysine-specific demethylase 4A (Homo sapiens), O75164 | Potency, µM (highest dose often 114 µM), for inactives: top-dose activity change, negative = inhibition, most hits filed as inhibitors; note: % is set by controls: 0 for no effect and ±100 for the full control effect; nearly all actives have a fitted effect of over 50% in size
L3MBTL1 block = qHTS Assay for the Inhibitors of L3MBTL1 | Lethal(3)malignant brain tumor-like protein 1 (Homo sapiens), Q9Y468 | Potency, µM (doses to about 57.1 µM), inactives show at the highest dose activity, negative = inhibition, usual class: inhibitors | AlphaScreen L3MBTL1–H3K9me1 peptide binding | 0.66% of 230,000 active | AID 485360, 2010; note: % is set by controls: 0 for no effect and ±100 for the full control effect; nearly all actives have a fitted effect of over 60% in size
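Read-out is AlphaScreen signal from streptavidin donor and nickel chelate acceptor beads (10 ug/mL final each) bridging L3MBTL1 (50 nM) and biotinylated K9-monomethylated H3(1-15) peptide (75 nM), after 30 min compound exposure at room temperature.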
HP1b chromo inh = HTS for Inhibitors of HP1-beta Chromodomain Interactions with Methylated Histone Tails; Potency, µM (doses to about 114 µM), inactives show top-dose activity change, negative = inhibition, usual class: inhibitors; 0.56% of 390,000 active; Chromobox protein homolog 1 (Homo sapiens), P83916; AlphaScreen HP1-beta / biotin-H3K9me3 peptide binding; note: nearly all actives have a fitted effect of over 70% in size
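Compound inhibition of the preformed complex between 50 nM HP1-beta and 50 nM biotinylated H3K9me3 peptide was read by AlphaScreen. Buffer was PBS pH 7.4 with 0.01% Tween-20. Incubations ran 30 min at room temperature, with 10 ug/mL donor/acceptor beads.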
G9a inh = qHTS Assay for Inhibitors of Histone Lysine Methyltransferase G9a | Histone-lysine N-methyltransferase EHMT2 (Homo sapiens), Q96KQ7 | G9a H3K9 monomethylation, AlphaScreen, 2 h | Potency, µM (doses to about 102 µM), for the others: at the highest dose activity, negative = inhibition, actives largely listed as inhibitors | 8.8% of 350,000 active; note: % is set by controls: 0 for no effect and ±100 for the full control effect; nearly all actives have a fitted effect of over 75% in size
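AlphaScreen detection with an anti-monomethyl H3K9 antibody quantified product after a 2 h room-temperature reaction containing 500 nM biotinylated H3K9 peptide, 20 µM SAM and 20 nM enzyme, which had been preincubated 15 min with compound.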
Sfp PPTase inh = qHTS Assay for Inhibitors of Bacillus subtilis Sfp phosphopantetheinyl transferase (PPTase). Biochemical Sfp PPTase activity, qHTS. Potency, µM, without a hit: largest response in the series, negative = inhibition, actives largely listed as inhibitors. 3.5% of 310,000 active;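 note: the enzyme is Sfp with the accession as filed and its product quenches rhodamine fluorescence; 0% = enzyme reaction without inhibitor and -100% = no enzyme wells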
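After 15 min at room temperature with compound, 15 nM Sfp received 5 uM rhodamine-CoA plus 12.5 uM BHQ-2-ybbR (50 mM Hepes pH 7.6, 10 mM MgCl2). Rate came from the fluorescence difference over 30 min, ex 525/em 598 nm.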
BAZ2B block = qHTS Assay for Inhibitors of BAZ2B | Potency, µM (series often up to 114 µM), for inactives: at the highest dose activity change, negative = inhibition, actives largely listed as inhibitors | AlphaScreen BAZ2B-H3K14Ac peptide displacement | 4.4% of 360,000 active | AID 504333, 2011 | Bromodomain adjacent to zinc finger domain protein 2B (Homo sapiens), Q9UIF8; note: % is set by controls: 0 for no effect and ±100 for the full control effect; nearly all actives have a fitted effect of over 60% in size
Target sequence (Q9UIF8 whole entry, looked up, the tested form may be a part): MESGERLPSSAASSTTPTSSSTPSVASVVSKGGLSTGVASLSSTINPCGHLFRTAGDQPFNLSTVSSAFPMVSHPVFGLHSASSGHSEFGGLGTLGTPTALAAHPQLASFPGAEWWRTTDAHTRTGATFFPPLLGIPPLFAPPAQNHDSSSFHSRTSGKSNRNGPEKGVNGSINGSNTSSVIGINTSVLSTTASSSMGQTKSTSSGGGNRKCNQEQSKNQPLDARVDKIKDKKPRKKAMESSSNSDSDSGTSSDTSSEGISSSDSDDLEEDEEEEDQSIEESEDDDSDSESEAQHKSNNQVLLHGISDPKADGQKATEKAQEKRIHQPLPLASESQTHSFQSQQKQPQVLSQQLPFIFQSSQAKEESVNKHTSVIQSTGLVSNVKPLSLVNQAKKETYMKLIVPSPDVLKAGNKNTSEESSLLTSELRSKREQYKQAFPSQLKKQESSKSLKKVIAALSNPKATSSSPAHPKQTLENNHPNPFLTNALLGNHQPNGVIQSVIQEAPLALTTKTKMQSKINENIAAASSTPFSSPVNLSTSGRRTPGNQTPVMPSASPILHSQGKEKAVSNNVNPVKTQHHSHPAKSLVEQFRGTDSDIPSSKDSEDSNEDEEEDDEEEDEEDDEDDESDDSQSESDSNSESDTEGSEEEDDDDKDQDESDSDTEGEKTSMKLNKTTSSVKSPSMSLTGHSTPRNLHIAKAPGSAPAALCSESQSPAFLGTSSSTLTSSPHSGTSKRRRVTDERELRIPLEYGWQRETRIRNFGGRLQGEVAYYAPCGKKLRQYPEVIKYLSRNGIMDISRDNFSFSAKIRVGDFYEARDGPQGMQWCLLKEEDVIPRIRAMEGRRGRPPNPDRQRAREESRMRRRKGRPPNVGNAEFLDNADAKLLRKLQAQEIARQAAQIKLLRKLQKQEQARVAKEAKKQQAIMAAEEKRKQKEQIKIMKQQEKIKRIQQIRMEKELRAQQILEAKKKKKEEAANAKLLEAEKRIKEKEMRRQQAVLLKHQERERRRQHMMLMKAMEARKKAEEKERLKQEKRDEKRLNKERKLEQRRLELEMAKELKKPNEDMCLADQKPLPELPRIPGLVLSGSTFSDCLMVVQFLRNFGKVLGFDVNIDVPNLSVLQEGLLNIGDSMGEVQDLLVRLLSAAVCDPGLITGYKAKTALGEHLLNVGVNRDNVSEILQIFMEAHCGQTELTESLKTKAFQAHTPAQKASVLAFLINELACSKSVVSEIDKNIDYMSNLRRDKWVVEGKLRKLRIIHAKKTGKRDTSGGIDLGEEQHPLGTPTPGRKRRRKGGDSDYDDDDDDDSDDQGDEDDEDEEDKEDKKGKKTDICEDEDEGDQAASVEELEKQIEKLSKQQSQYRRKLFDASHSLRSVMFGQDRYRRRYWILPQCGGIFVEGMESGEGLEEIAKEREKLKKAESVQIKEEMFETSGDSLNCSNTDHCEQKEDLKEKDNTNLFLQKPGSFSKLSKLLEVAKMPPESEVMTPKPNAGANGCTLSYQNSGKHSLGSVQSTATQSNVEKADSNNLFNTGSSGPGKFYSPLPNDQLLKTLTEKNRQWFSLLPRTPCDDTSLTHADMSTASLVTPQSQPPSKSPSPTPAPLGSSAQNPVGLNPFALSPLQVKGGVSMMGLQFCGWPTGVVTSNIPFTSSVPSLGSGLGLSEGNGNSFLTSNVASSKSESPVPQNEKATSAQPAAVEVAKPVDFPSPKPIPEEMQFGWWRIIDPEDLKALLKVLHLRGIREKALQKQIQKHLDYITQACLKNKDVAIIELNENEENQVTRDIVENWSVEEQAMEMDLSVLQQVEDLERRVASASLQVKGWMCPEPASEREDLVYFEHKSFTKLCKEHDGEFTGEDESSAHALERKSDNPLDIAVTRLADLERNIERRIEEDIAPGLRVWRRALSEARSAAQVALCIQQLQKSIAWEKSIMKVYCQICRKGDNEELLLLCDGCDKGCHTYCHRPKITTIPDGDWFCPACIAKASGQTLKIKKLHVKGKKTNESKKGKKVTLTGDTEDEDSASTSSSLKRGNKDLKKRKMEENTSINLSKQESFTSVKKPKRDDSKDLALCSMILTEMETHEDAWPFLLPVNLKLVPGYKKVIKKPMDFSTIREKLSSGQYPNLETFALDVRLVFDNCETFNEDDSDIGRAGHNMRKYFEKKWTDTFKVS
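AlphaScreen displacement of biotin-H3(5-23)K14Ac peptide (50 nM final) from BAZ2B (50 nM final) in PBS pH 7.4, 0.01% Tween-20; complex preformed 30 min RT, then compounds (top 110 uM) 30 min RT, beads 20 min dark.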
* marks the source's active call; other numbers are inactive results; ? = inconclusive; nt = no result shown; [ ] = another dose, or the depositor's remark. Calls come from the whole dose curve; as a rule, active = well fitted curve in the direction sought with a large enough effect; inconclusive = small, poorly fitted or top-dose-only effect, or another doubt; inactive = no such curve, though single readings can be large; an effect the other way counts as inactive or inconclusive. Potency is the fitted concentration of half-maximal effect.

SMILES	JMJD2A Tudor	L3MBTL1 block	HP1b chromo inh	G9a inh	Sfp PPTase inh	BAZ2B block
CCn1c(SCC(=O)O)nnc1-c1ccc2[nH]c(C)c(C)c2c1	-35.7%	-8.6%	-2.1%	14.1µM*	1.7%	-16.5%
COc1cccc(NC(=O)CCC2CCN(C(=O)c3cncs3)CC2)c1	-4.8%	nt	29.9%	39.8µM*	-10.3%	2.3%
NS(=O)(=O)c1ccc(F)c(C(=O)O)c1	3.8%	1.8%	21.7%	-28.3%	-4.5%	-10.8%
CCOC(=O)c1ccc(NC(=O)c2cc(C)nc3ccccc23)cc1	-12.9%	-6.9%	11.2%	-24.5%	7.3%	-27.9%
O=C(O)CCc1c(C(=O)O)[nH]c2cc(Cl)cc(Cl)c12	nt	nt	nt	nt	11.0%	nt
CCCC(C)C(=O)Nc1nc(C)c(-c2csc(Nc3cc(OC)ccc3OC)n2)s1 (stereo unspecified)	?	-21.3%	-6.2%	14.1µM*	15.6%	?
Nc1nc(-c2ccc3c(c2)CCCC3)c(CC(=O)O)s1	-20.4%	nt	22.3%	50.1µM*	-15.0%	-5.2%
CC(=O)Nc1ccc(NC(=O)C(C)OC(=O)CNS(=O)(=O)/C=C/c2ccc(C)cc2)cc1 (stereo unspecified)	-10.3%	1.2%	12.6%	-30.6%[59 µM]	nt	-5.9%
CN(C)c1nc(N/N=C/c2c[nH]c3ccccc23)nc(N2CCOCC2)n1	-20.1%	0.0%	9.2%	-43.9%	8.2%	-33.6%
Clc1ccccc1CN1CCc2nc(N3CCN(c4ncccn4)CC3)ncc2C1	35.5µM*	nt	?	?	nt	50.1µM*
CC(C)Cn1c(-c2cccs2)nc2nc3ccccc3nc21	40.3%	nt	87.7%	63.6%[59 µM]	-13.2%	44.1%
Cc1ccc(C)c(NC(=O)CSc2nnc(CNC(=O)c3ccco3)n2C)c1	-14.5%	nt	-2.8%	14.5%[59 µM]	13.5%	4.9%
COc1ccc(N2CCN(C(=O)COC(=O)COc3cc(C)cc(C)c3)CC2)cc1	-33.1%	-11.9%	-13.9%	31.6µM*	nt	?
CC(C)(C)c1ccc(O)c(N=Cc2cc(Br)ccc2O)c1	3.98µM*	-17.3%	?	1.78µM*	50.1µM*	-19.8%
N#CCCn1cnc2c(=S)nc[nH]c21	35.5µM*	-4.3%	6.6%	?	?	-33.1%
O=C(Cc1ccc(Cl)cc1)NNC(=S)NC(=O)c1cccnc1	-27.6%	12.1%	18.8%	nt	-10.0%	12.1%
CC(OC(=O)CC1CCCC1)C(=O)Nc1ccc(S(N)(=O)=O)cc1 (stereo unspecified)	4.8%	5.6%	13.6%	?	nt	4.6%
O=C(CN1C(=O)c2ccccc2S1(=O)=O)Nc1cc(S(=O)(=O)N2CCOCC2)ccc1N1CCOCC1	-10.6%	nt	33.6%	nt	nt	nt
CCCCNC(=O)CN1C(=O)NC2(CCCc3ccccc32)C1=O (stereo unspecified)	-9.6%	6.3%	26.4%	nt	3.3%	3.3%
CC(C)CNC(=O)CCCc1c[nH]c2ccccc12	-12.2%[57.1 µM]	-6.2%	29.2%	3.9%	-2.8%	-5.9%[57.1 µM]
